The record followed here is PubChem BioAssay AID434959 (Broad Institute, 2010).

Molecules are shown by their SMILES. Among all 30,000 compounds or so, about 110 (0.37%) were called active.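 The calls were made as follows: active = delta delta Cp rounded down to an integer at or above 3, about 3 SD of DMSO wells; inactive = the rest.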 This excerpt belongs to a sample that is enriched for actives.

This assay is described as follows: inhibitors of YB-1 gene expression, primary screen, cell-based, fluorescence (AID 434959).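 Also: higher means less YB-1 transcript or more CDIP transcript relative to DMSO.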 Conditions: U2OS, qRT-PCR YB-1 vs CDIP delta delta Cp, 16 h; active compounds read high; zero = DMSO, each unit about twofold. A general note: Quantitative PCR measures a nucleic acid by following its amplification.
With `COc1ccc(S(=O)(=O)Nc2cccc3c2O[C@@H](CN(C)C(=O)Nc2ccccc2)[C@@H](C)CN([C@@H](C)CO)C3=O)cc1`, the delta Cp (YB-1 minus CDIP) was -0.0223 (inactive).

In the case of `Cc1noc(C)c1NC(=O)N(C)C[C@@H]1Oc2ccc(NC(=O)Nc3ccc4c(c3)OCO4)cc2C(=O)N([C@H](C)CO)C[C@H]1C`, the delta Cp (YB-1 minus CDIP) was -0.0859 (inactive).

For `CC1OC(OC2C(OC3C(O[C@H]4CC[C@@]5(C)C(CC[C@]6(C)C5CC=C5[C@@H]7CC(C)(C)C[C@@H](O)[C@]7(C)CC[C@]56C)C4(C)C)OC(C(=O)O)C(O)C3O)OC(CO)C(O)C2O)C(O)C(O)C1O` (stereo partly specified), the delta Cp (YB-1 minus CDIP) is 0.299 (inactive).

`C[C@@H]1CN([C@H](C)CO)C(=O)Cc2cc(N(C)C)ccc2O[C@H]1CN(C)C(=O)NC1CCCCC1`: the delta Cp (YB-1 minus CDIP) was -0.109 (inactive).

`C[C@@H]1CN([C@@H](C)CO)C(=O)CCCn2cc(nn2)CO[C@H]1CN(C)Cc1cccc2c1OCCCO2`: the delta Cp (YB-1 minus CDIP) was -0.151 (inactive).

Regarding `C[C@H](CO)N1C[C@H](C)[C@H](CN(C)S(=O)(=O)c2cccc(F)c2)OCc2cnnn2CCCC1=O`, the delta Cp (YB-1 minus CDIP) was 0.303 (inactive).

On to `C/C=C(/C)C(=O)O[C@H]1CC(C)(C)C[C@H]2C3=CCC4[C@@]5(C)CC[C@H](O[C@@H]6O[C@H](C(=O)O)[C@@H](O[C@@H]7O[C@H](CO)[C@H](O)[C@H](O)[C@H]7O[C@@H]7O[C@H](CO)[C@@H](O)[C@H](O)[C@H]7O)[C@H](O)[C@H]6O[C@@H]6O[C@@H](C)[C@H](O)[C@@H](O)[C@H]6O)C(C)(C)C5CC[C@@]4(C)[C@]3(C)[C@@H](OC(C)=O)[C@@H](O)[C@@]12COC(C)=O` (stereo partly specified), for which the delta Cp (YB-1 minus CDIP) is -0.219 (inactive).

With `Cc1cc(C(=O)Nc2cccc3c2O[C@@H](CN(C)Cc2ccc(C(=O)O)cc2)[C@H](C)CN([C@@H](C)CO)C3=O)n(C)n1`, the delta Cp (YB-1 minus CDIP) is -0.416 (inactive).

In the case of `COc1ccc(NC(=O)N(C)C[C@@H]2Oc3ccc(NS(=O)(=O)c4ccc(OC)cc4)cc3CC(=O)N([C@H](C)CO)C[C@H]2C)cc1`, the delta Cp (YB-1 minus CDIP) was -0.353 (inactive).

On to `COc1cc(O[C@@H]2O[C@H](CO[C@H]3OC[C@](O)(COC(=O)c4ccc(O)c(OC)c4)[C@H]3O)[C@@H](O)[C@H](O)[C@H]2O)ccc1O`, for which the delta Cp (YB-1 minus CDIP) was 0.323 (inactive).

Consider `C[C@H]1CN([C@@H](C)CO)C(=O)Cc2cc(NC(=O)Cc3ccccc3)ccc2O[C@H]1CN(C)S(=O)(=O)c1ccc(Cl)cc1`, for which the delta Cp (YB-1 minus CDIP) is -0.43 (inactive).

On to `C[C@@H]1CN([C@H](C)CO)C(=O)c2cc(NC(=O)Nc3ccc4c(c3)OCO4)ccc2O[C@H]1CN(C)Cc1ccc(-c2ccccc2)cc1`, for which the delta Cp (YB-1 minus CDIP) is 0.369 (inactive).

`C=C1C2=CC(=O)O[C@@H](c3ccoc3)[C@]2(C)CCC1[C@@]1(C)C=CC(=O)C(C)(C)[C@@H]1CC(=O)OC` (stereo partly specified): the delta Cp (YB-1 minus CDIP) is 0.366 (inactive).

Regarding `O=C(O)CCC(=O)N(Cc1ccccc1)Cc1cn(-c2ccccc2)nc1-c1cccnc1`, the delta Cp (YB-1 minus CDIP) is -0.539 (inactive).

For `C[C@@H]1CN([C@@H](C)CO)C(=O)c2cccc(NC(=O)CCCCCC(=O)Nc3ccccc3N)c2O[C@@H]1CN(C)CC1CCCCC1`, the delta Cp (YB-1 minus CDIP) was -0.278 (inactive).

`C/C=C(/C)C(=O)O[C@H]1CC(C)(C)C[C@H]2C3=CCC4[C@@]5(C)CC[C@H](O[C@@H]6O[C@H](C(=O)O)[C@@H](O[C@@H]7O[C@H](CO)[C@H](O)[C@H](O)[C@H]7O[C@@H]7O[C@H](CO)[C@@H](O)[C@H](O)[C@H]7O)[C@H](O)[C@H]6O[C@@H]6O[C@@H](C)[C@H](O)[C@@H](O)[C@H]6O)C(C)(C)C5CC[C@@]4(C)[C@]3(C)[C@@H](O)[C@@H](O)[C@@]12CO` (stereo partly specified): the delta Cp (YB-1 minus CDIP) was 10.3 (active).

`COc1ccc(NC(=O)Nc2cccc3c2O[C@H](CN(C)Cc2ccncc2)[C@@H](C)CN([C@@H](C)CO)C3=O)cc1`: the delta Cp (YB-1 minus CDIP) is -0.239 (inactive).

As for `C[C@H]1CN([C@@H](C)CO)C(=O)Cc2cc(NC(=O)Nc3ccc(F)cc3)ccc2O[C@H]1CN(C)S(=O)(=O)c1ccccc1`, the delta Cp (YB-1 minus CDIP) is -0.124 (inactive).

For `CCC/C=C/C(=O)OC1C(O)C23C(O)OC4(CCC5C6(C)CCC(OC7OC(C(=O)O)C(O)C(OC8OC(CO)C(O)C(O)C8OC8OC(C)C(O)C(O)C8OC8OCC(O)C(O)C8O)C7OC7OC(CO)C(O)C(O)C7O)C(C)(C)C6CCC5(C)C4(C)CC2OC(C)=O)C3CC1(C)C` (stereo unspecified), the delta Cp (YB-1 minus CDIP) is 3.51 (active).

With `C[C@@H]1CN([C@H](C)CO)C(=O)Cc2cc(NS(=O)(=O)c3cccs3)ccc2O[C@H]1CN(C)C(=O)Nc1ccc2c(c1)OCO2`, the delta Cp (YB-1 minus CDIP) was 0.417 (inactive).

With `COc1ccc2c(c1)C(=O)CC(c1ccccc1)O2` (stereo unspecified), the delta Cp (YB-1 minus CDIP) was -0.382 (inactive).

Take `CC1(C)CC[C@]2(C(=O)O)CC[C@]3(C)C(=CCC4[C@@]5(C)CC[C@H](OC6O[C@H](CO)[C@@H](O)[C@H](O[C@@H]7O[C@H](CO)[C@@H](O)[C@H](O)[C@H]7O)[C@H]6O)C(C)(C)C5CC[C@]43C)[C@@H]2C1` (stereo partly specified): the delta Cp (YB-1 minus CDIP) is -0.209 (inactive).

`C[C@H]1CN([C@@H](C)CO)C(=O)c2cccc(NC(=O)Nc3ccc(F)cc3)c2O[C@@H]1CN(C)C(=O)Nc1ccc2c(c1)OCO2`: the delta Cp (YB-1 minus CDIP) was 1.42 (inactive).

Consider `Cc1noc(C)c1NC(=O)Nc1ccc2c(c1)C(=O)N([C@H](C)CO)C[C@H](C)[C@H](CN(C)Cc1ccncc1)OCCCC[C@@H](C)O2`, for which the delta Cp (YB-1 minus CDIP) was -0.384 (inactive).

Regarding `C=C(CC/C=C(\C)C(=O)O)C1(O)CC=C(C)CC1` (stereo unspecified), the delta Cp (YB-1 minus CDIP) was -0.182 (inactive).

Take `C[C@]12C=CC(=O)C=C1CC[C@@H]1[C@@H]2C(=O)C[C@@]2(C)[C@H]1CC[C@]2(O)C(=O)CO`: the delta Cp (YB-1 minus CDIP) was 1.09 (inactive).

As to `Cc1noc(C)c1S(=O)(=O)Nc1ccc2c(c1)CC(=O)N([C@@H](C)CO)C[C@H](C)[C@H](CN(C)S(=O)(=O)c1ccc(Cl)cc1)O2`, the delta Cp (YB-1 minus CDIP) was 0.105 (inactive).

For the molecule `Cc1ccc(/C=N/NC(=O)CCCCCCC(=O)O)o1`, the delta Cp (YB-1 minus CDIP) was -0.127 (inactive).

Turning to `Cc1ccc(-n2c(C)nc3sc4c(c3c2=O)CCC4)cc1`, the delta Cp (YB-1 minus CDIP) is 5.31 (active).

In the case of `CC1=COC(O[C@@H]2O[C@H](CO)[C@@H](O)[C@H](O)[C@H]2O)C2C1CC(O)C2CO` (stereo partly specified), the delta Cp (YB-1 minus CDIP) was -0.367 (inactive).

With `C[C@H]1CN([C@@H](C)CO)C(=O)c2cccc(NC(=O)Nc3ccccc3)c2O[C@H]1CN(C)C(=O)Nc1cccc2ccccc12`, the delta Cp (YB-1 minus CDIP) is 0.0743 (inactive).
